SARS PLpro yeast: SARS-CoV PLP inhibition in yeast; S. cerevisiae expressing SARS-CoV PLpro, growth rescue; Potency, µM (top dose mostly 32.9 µM), for the others: top-dose activity, positive = growth rescue, most hits filed as activators; 330,000 compounds, 0.19% hits; AID 485353; calls by dose curve; also: potency is read from the fitted curve at half-maximal effect; 0% is about no effect; nearly all actives have a fitted effect of over 55% in size
CHX counter: counter-screen for Shiga toxin inhibitors: cycloheximide protein synthesis inhibition; cell reporter, cycloheximide protein synthesis inhibition counterscreen; max response, %; 300,000 compounds, 12% hits; AID 2314; in the data active = max response mostly above about 13%, no sharp cut-off; inactive = mostly below about 14%; also: read at 38.3 µM for the half of the compounds with a filed dose; 0% is about no effect
Shiga inhibitor: inhibitors of Shiga toxin in Vero cells; Vero cells, Shiga toxin protein synthesis inhibition reporter; inhibition, % at 38.7 µM; 290,000 compounds, 9.2% hits; AID 2315; in the data active = inhibition mostly above about 28%, no sharp cut-off; inactive = mostly below about 43%; also: 0% is about no effect
Pf growth 96h: P. falciparum growth inhibition at 96 hour, primary screen for plastid delayed-death inhibitors; P. falciparum luciferase reporter growth, 96 h; Potency, µM (series often up to 28.7 µM), for inactives: top-dose activity change, negative = inhibition, most hits filed as inhibitors; 320,000 compounds, 6.9% hits; AID 504834; also: potency is read from the fitted curve at half-maximal effect; % is scaled to controls: 0 for no effect and ±100 for the full control effect
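Luminescence readout: decreased luciferase signal marks inhibited growth of reporter-expressing P. falciparum in infected red cells (2% hematocrit, 0.05% parasitemia final), exposed to compound two generations (96 h, 37 C, 5% CO2).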
Pf growth 48h: inhibits P. falciparum growth in the first generation, 48 h | Potency, µM (doses to about 28.7 µM), for the others: at the highest dose activity change, negative = inhibition, hits mostly inhibitors | P. falciparum luciferase growth in erythrocytes, 48 h | 310,000 compounds, 5.9% hits | AID 504832; also: potency is read from the fitted curve at half-maximal effect; % is scaled to controls: 0 for no effect and ±100 for the full control effect
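First compound was added to culture medium, then infected red cells at 0.1% parasitemia and 2% hematocrit (final). After incubation at 37 C under 5% CO2, luciferase detection reagent was dispensed and light output recorded.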
AMA1-RON2 inh: inhibitors of Plasmodium falciparum AMA1-RON2 interaction. Potency, µM (series often up to 58.2 µM), for inactives: at the highest dose activity change, negative = inhibition, most hits filed as inhibitors. 360,000 compounds, 0.2% hits. AlphaScreen AMA1-biotinylated RON2 peptide binding. AID 720542;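 also: potency is read from the fitted curve at half-maximal effect; 0% = vehicle wells and -100% = peptide control; nearly all actives have a fitted effect of over 45% in size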
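AMA1 (3D7) with his tag at 25 nM final met compounds first, then biotinylated RON2 peptide at 25 nM; detection used donor plus acceptor beads, 10 µg/mL apiece, read by AlphaScreen after 30 min at room temperature.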
Numbers without * were called inactive; [ ] = dose if it differs, or a comment. In the library only some 19% were active in any assay of this set; here they are far more common. Unless noted, calls follow the shape of the dose curve; as a rule, active = well fitted curve in the direction sought with a large enough effect; inconclusive = small, poorly fitted or top-dose-only effect, or another doubt; inactive = no such curve, though single readings can be large; an effect the other way counts as inactive or inconclusive.

Results for Cc1ccc(NC(=O)NCCCN2CCCC2=O)cc1Cl ?
SARS PLpro yeast: -4%; CHX counter: 31*; Shiga inhibitor: 74*; Pf growth 96h: 13%; Pf growth 48h: 37%; AMA1-RON2 inh: -8%

How did COc1cccc(CNC(=O)c2cc(COc3c(F)cccc3F)on2)c1 do in these assays?
SARS PLpro yeast: -2%; CHX counter: 29*; Shiga inhibitor: 33*; Pf growth 96h: -17%; Pf growth 48h: 7%; AMA1-RON2 inh: 6%

How did O=C(NCc1ccco1)c1cc(-c2ccccc2)on1 do in these assays?
SARS PLpro yeast: -4%; CHX counter: 48*; Shiga inhibitor: 104*; Pf growth 48h: 121%; AMA1-RON2 inh: 0%

What do the screens show for `O=C(NC(=S)Nc1cccc(NC(=O)c2ccc(Cl)cc2Cl)c1)c1cccs1`?
SARS PLpro yeast: -7%; CHX counter: -2; Shiga inhibitor: 13; Pf growth 96h: 232%; Pf growth 48h: -7%; AMA1-RON2 inh: 25%

What do the screens show for `Cc1nn(Cc2ccccc2)c(Cl)c1/C=C/C(=O)OC(C(=O)NC(N)=O)C(C)C` (stereo unspecified)?
SARS PLpro yeast: 1%; CHX counter: -1; Shiga inhibitor: -5; Pf growth 96h: -11%; Pf growth 48h: -10%; AMA1-RON2 inh: -4%

Results for COc1cccc2c1C(=O)O/C2=C/c1ccc2c(c1)OCO2 ?
SARS PLpro yeast: -15%; CHX counter: 43*; Shiga inhibitor: 71*; Pf growth 96h: 122%

Results for CNC(=O)CNC(=O)Nc1ccc(Cl)c(Cl)c1 ?
SARS PLpro yeast: -1%; CHX counter: -3; Shiga inhibitor: 6; Pf growth 96h: 41%; Pf growth 48h: -3%; AMA1-RON2 inh: -5%

What do the screens show for `Cc1nc2c(ccc3nc(NC(=O)C(c4ccccc4)c4ccccc4)sc32)s1`?
SARS PLpro yeast: -17%; CHX counter: -2; Shiga inhibitor: -11; Pf growth 96h: 10µM*; Pf growth 48h: 3.7µM*; AMA1-RON2 inh: 0%

What do the screens show for `COc1ccccc1C(=O)Nc1ccnn1C1CCN(C(=O)c2ccoc2)CC1`?
AMA1-RON2 inh: 8%

Results for CN1CCC(N(C)C(=O)c2cc(S(=O)(=O)N(C)c3ccccc3)ccc2Cl)CC1 ?
SARS PLpro yeast: 0%; AMA1-RON2 inh: 3%

Results for CCc1ccc(NC(=O)Cn2c3[n+](c4c(F)c(F)ccc42)CCCCC3)cc1 ?
SARS PLpro yeast: 1%; CHX counter: 5; Shiga inhibitor: 13; Pf growth 96h: inconclusive; Pf growth 48h: 3.7µM*; AMA1-RON2 inh: 4%

Results for O=C(Nc1cccc(S(=O)(=O)N2CCCC2)c1)c1ccco1 ?
SARS PLpro yeast: -10%; AMA1-RON2 inh: 0%

How did COC(=O)C/C=C/[C@@H](C)[C@@H](/C=N/O[C@H](C)c1cn([C@@H]2COC[C@H]2O)nn1)NS(=O)(=O)c1ccc(C)cc1 do in these assays?
SARS PLpro yeast: -7%; CHX counter: -2; Shiga inhibitor: -11; Pf growth 96h: -16%; Pf growth 48h: inconclusive

Results for N/C(=N\OC(=O)c1ccc(Cl)cc1Cl)c1ccc(Cl)cc1 ?
SARS PLpro yeast: -31%; CHX counter: 50*; Shiga inhibitor: 114*; Pf growth 96h: -94%; Pf growth 48h: 347%; AMA1-RON2 inh: 10%

What do the screens show for `CCCNC(=O)c1nn2c(C(F)(F)F)cc(-c3ccccc3)nc2c1Br`?
SARS PLpro yeast: -4%; CHX counter: 1; Shiga inhibitor: -4; Pf growth 96h: 9.3µM*; Pf growth 48h: inconclusive; AMA1-RON2 inh: 1%

Results for CCOc1cc(-c2nc3ccccc3s2)ccc1O ?
SARS PLpro yeast: -3%; CHX counter: 56*; Shiga inhibitor: 65*; Pf growth 96h: 1%; Pf growth 48h: 10%; AMA1-RON2 inh: 7%

Results for O=C1Nc2ccccc2C1C(C[N+](=O)[O-])c1ccccn1 (stereo unspecified) ?
SARS PLpro yeast: -1%; CHX counter: -3; Shiga inhibitor: -3; Pf growth 96h: -14%; AMA1-RON2 inh: 41%

What do the screens show for `c1ccc(C2Nc3ccccc3Oc3ccccc32)cc1` (stereo unspecified)?
SARS PLpro yeast: -44%; CHX counter: -3; Shiga inhibitor: 9; Pf growth 96h: 5.2µM*; Pf growth 48h: 10µM*; AMA1-RON2 inh: -6%

What do the screens show for `C#Cc1ccc([C@H]2C=C(C(=O)N3CCN(Cc4ccc5c(c4)OCO5)CC3)O[C@@H](OCc3ccc(CO)cc3)C2)cc1`?
SARS PLpro yeast: -1%; CHX counter: -3; Shiga inhibitor: -14; Pf growth 96h: 3.3µM*; Pf growth 48h: inconclusive; AMA1-RON2 inh: 0%

How did [O-]C(=C(C(=S)Nc1cccc2ccccc12)[n+]1ccccc1)c1ccc2c(c1)OCCO2 do in these assays?
AMA1-RON2 inh: 3%

Results for O=C(COC(=O)c1cccc(S(=O)(=O)N2CCOCC2)c1)Nc1nc(-c2ccccc2Cl)cs1 ?
SARS PLpro yeast: 0%; CHX counter: 28*; Shiga inhibitor: 93*; Pf growth 96h: 108%; Pf growth 48h: 68%; AMA1-RON2 inh: -5%

Results for N/C(=N\OC(=O)COc1ccccc1)c1ccc(Cl)cc1 ?
SARS PLpro yeast: 28%; CHX counter: -1; Shiga inhibitor: 14; Pf growth 96h: 13µM*; Pf growth 48h: 66%; AMA1-RON2 inh: 36%

How did Cc1cc(Nc2ccc([N+](=O)[O-])cc2)nc2ccccc12 do in these assays?
SARS PLpro yeast: -2%; CHX counter: -3; Shiga inhibitor: 19; Pf growth 96h: 26%; Pf growth 48h: inconclusive; AMA1-RON2 inh: 5%

Results for N#CCCN(C(=O)COC(=O)C1CCN(S(=O)(=O)c2ccccc2C(F)(F)F)CC1)c1ccccc1 ?
AMA1-RON2 inh: 1%

How did COc1ccc(C(=O)C2CC2c2ccc3c(c2)OCO3)cc1 (stereo unspecified) do in these assays?
SARS PLpro yeast: -5%; CHX counter: 9; Shiga inhibitor: 8; Pf growth 96h: -28%; Pf growth 48h: 269%; AMA1-RON2 inh: 40%

What do the screens show for `O=S(=O)(Cc1ccccc1Cl)NCCc1ccc(F)cc1`?
SARS PLpro yeast: -11%; CHX counter: -3; Shiga inhibitor: -3; Pf growth 96h: 5%; Pf growth 48h: 2%; AMA1-RON2 inh: -1%
